From the supplement of paper PMC8728848
Many of the other results were omitted from the sample, so the strongest signals are more common in it than they were.

Key:
Assay in all cases: glycan array binding signal (z-score within array); higher = stronger binding
Settings in all cases: glycan notation: IUPAC condensed, linker removed
[1] = biological target: GlcNAc(a1-4)Gal(b1-4)GlcNAc(b1-3)Gal(b1-4)GlcNAc
Summary of the method: (§1)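 Glycan array data were curated from 3228 arrays in the Consortium for Functional Glycomics database and kept only where the protein sequence was available. Glycan names were converted to IUPAC-condensed notation, and columns mapping to the same glycan were averaged. The binding signal is a within-array Z-score, averaged across arrays of the same protein sequence at different concentrations or buffers and across linkers. Negative Z-scores can be read as non-binding.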

[2] = biological target: GlcNAc(b1-3)Fuc
Summary of the method: as §1

[3] = biological target: GlcNAc(b1-3)Gal(b1-4)GlcNAc(b1-3)Gal(b1-4)GlcNAc(b1-2)Man(a1-3)[GlcNAc(b1-3)Gal(b1-4)GlcNAc(b1-3)Gal(b1-4)GlcNAc(b1-2)Man(a1-6)]Man(b1-4)GlcNAc(b1-4)GlcNAc
Summary of the method: as §1

[4] = biological target: GlcNAc(b1-3)Gal(b1-4)GlcNAc(b1-6)[Gal(b1-3)]GalNAc
Summary of the method: as §1

[5] = biological target: GlcNAc(b1-3)GalNAc
Summary of the method: as §1

[6] = biological target: Man(a1-3)[Man(a1-6)]Man
Summary of the method: as §1

[7] = biological target: Neu5Ac(a2-3)Gal(b1-3)GalNAc(b1-4)[Neu5Ac(a2-3)]Gal(b1-4)Glc
Summary of the method: as §1

[8] = biological target: Neu5Ac(a2-3)Gal(b1-3)[Fuc(a1-4)]GlcNAc(b1-3)Gal(b1-4)[Fuc(a1-3)]GlcNAc
Summary of the method: as §1

[9] = biological target: Neu5Ac(a2-3)Gal(b1-3)[Neu5Ac(a2-3)Gal(b1-4)]GlcNAc
Summary of the method: as §1

[10] = biological target: Neu5Ac(a2-3)Gal(b1-3)]Neu5Ac(a2-3)Gal(b1-4)]GlcNAc
Summary of the method: as §1

[11] = biological target: Neu5Ac(a2-3)Gal(b1-4)GlcNAc(b1-2)Man(a1-3)[GlcNAc(b1-2)Man(b1-4)GlcNAc(b1-2)Man(a1-6)]Man(b1-4)GlcNAc(b1-4)GlcNAc
Summary of the method: as §1

[12] = biological target: Neu5Ac(a2-3)Gal(b1-4)GlcNAc(b1-2)Man(a1-3)[Neu5Ac(a2-3)Gal(b1-4)GlcNAc(b1-2)Man(a1-6)]Man(b1-4)GlcNAc(b1-4)GlcNAc
Summary of the method: as §1

[13] = biological target: Neu5Ac(a2-3)Gal(b1-4)GlcNAc(b1-2)Man(a1-3)[Neu5Ac(a2-3)Gal(b1-4)GlcNAc(b1-2)Man(a1-6)]Man(b1-4)GlcNAc(b1-4)[Fuc(a1-6)]GlcNAc
Summary of the method: as §1

[14] = biological target: Neu5Ac(a2-3)Gal(b1-4)GlcNAc(b1-2)[Neu5Ac(a2-3)Gal(b1-4)GlcNAc(b1-4)]Man(a1-3)[GlcNAc(b1-4)][Neu5Ac(a2-3)Gal(b1-4)GlcNAc(b1-2)[Neu5Ac(a2-3)Gal(b1-4)GlcNAc(b1-6)]Man(a1-6)]Man(b1-4)GlcNAc(b1-4)GlcNAc
Summary of the method: as §1

[15] = biological target: Neu5Ac(a2-3)Gal(b1-4)GlcNAc(b1-2)[Neu5Ac(a2-3)Gal(b1-4)GlcNAc(b1-4)]Man(a1-3)[GlcNAc(b1-4)][Neu5Ac(a2-3)Gal(b1-4)GlcNAc(b1-4)Man(a1-6)]Man(b1-4)GlcNAc(b1-4)GlcNAc
Summary of the method: as §1

[16] = biological target: Neu5Ac(a2-3)Gal(b1-4)GlcNAc(b1-2)[Neu5Ac(a2-3)Gal(b1-4)GlcNAc(b1-6)]Man(a1-6)[Neu5Ac(a2-3)Gal(b1-4)GlcNAc(b1-2)Man(a1-3)][GlcNAc(b1-4)]Man(b1-4)GlcNAc(b1-4)GlcNAc
Summary of the method: as §1

[17] = biological target: Neu5Ac(a2-3)Gal(b1-4)GlcNAc(b1-6)[Neu5Ac(a2-3)Gal(b1-3)]GalNAc
Summary of the method: as §1

[18] = biological target: Neu5Ac(a2-3)Gal(b1-4)[Fuc(a1-3)]GlcNAc(b1-3)Gal
Summary of the method: as §1

[19] = biological target: Neu5Ac(a2-3)Gal(b1-4)[Fuc(a1-3)]GlcNAc(b1-3)Gal(b1-4)[Fuc(a1-3)]GlcNAc(b1-3)Gal(b1-4)[Fuc(a1-3)]GlcNAc
Summary of the method: as §1

[20] = biological target: Neu5Ac(a2-3)Gal6S(b1-4)GlcNAc
Summary of the method: as §1

[21] = biological target: Neu5Ac(a2-3)Gal6S(b1-4)[Fuc(a1-3)]GlcNAc
Summary of the method: as §1

[22] = biological target: Neu5Ac(a2-6)Gal(b1-4)GlcNAc(b1-2)[Neu5Ac(a2-6)Gal(b1-4)GlcNAc(b1-4)]Man(a1-3)[GlcNAc(b1-4)][Neu5Ac(a2-6)Gal(b1-4)GlcNAc(b1-4)Man(a1-6)]Man(b1-4)GlcNAc(b1-4)GlcNAc
Summary of the method: as §1

[23] = biological target: Neu5Ac(a2-6)GalNAc
Summary of the method: as §1

[24] = biological target: Neu5Gc(a2-3)Gal(b1-4)Glc
Summary of the method: as §1

[25] = biological target: Neu5Gc(a2-3)Gal(b1-4)GlcNAc
Summary of the method: as §1

B1: Siglec-F (Mus musculus), Q920G3 (protein)
chain: MRWAWLLPLLWAGCLATDGYSLSVTGSVTVQEGLCVFVACQVQYPNSKGPVFGYWFREGANIFSGSPVATNDPQRSVLKEAQGRFYLMGKENSHNCSLDIRDAQKIDTGTYFFRLDGSVKYSFQKSMLSVLVIALTEVPNIQVTSTLVSGNSTKLLCSVPWACEQGTPPIFSWMSSALTSLGHRTTLSSELNLTPRPQDNGTNLTCQVNLPGTGVTVERTQQLSVIYAPQKMTIRVSWGDDTGTKVLQSGASLQIQEGESLSLVCMADSNPPAVLSWERPTQKPFQLSTPAELQLPRAELEDQGKYICQAQNSQGAQTASVSLSIRSLLQLLGPSCSFEGQGLHCSCSSRAWPAPSLRWRLGEGVLEGNSSNGSFTVKSSSAGQWANSSLILSMEFSSNHRLSCEAWSDNRVQRATILLVSGPKVSQAGKSETSRGTVLGAIWGAGLMALLAVCLCLIFFTVKVLRKKSALKVAATKGNHLAKNPASTINSASITSSNIALGYPIQGHLNEPGSQTQKEQPPLATVPDTQKDEPELHYASLSFQGPMPPKPQNTEAMKSVYTEIKIHKC
[1]
  glycan array binding signal (z-score): -0.146
[2]
  glycan array binding signal (z-score): -0.135
[3]
  glycan array binding signal (z-score): -0.064
[4]
  glycan array binding signal (z-score): -0.15
[5]
  glycan array binding signal (z-score): -0.12
[6]
  glycan array binding signal (z-score): -0.113
[7]
  glycan array binding signal (z-score): 3.76
[8]
  glycan array binding signal (z-score): -0.066
[9]
  glycan array binding signal (z-score): 2.46
[10]
  glycan array binding signal (z-score): 3.65
[11]
  glycan array binding signal (z-score): 2.11
[12]
  glycan array binding signal (z-score): 1.94
[13]
  glycan array binding signal (z-score): 2.76
[14]
  glycan array binding signal (z-score): 8.27
[15]
  glycan array binding signal (z-score): 5.53
[16]
  glycan array binding signal (z-score): 5.76
[17]
  glycan array binding signal (z-score): 0.072
[18]
  glycan array binding signal (z-score): -0.088
[19]
  glycan array binding signal (z-score): -0.109
[20]
  glycan array binding signal (z-score): 13.2
[21]
  glycan array binding signal (z-score): 12.9
[22]
  glycan array binding signal (z-score): -0.097
[23]
  glycan array binding signal (z-score): -0.113
[24]
  glycan array binding signal (z-score): -0.118
[25]
  glycan array binding signal (z-score): -0.126
